Compound activity as filed in PubChem.
TEAD-YAP block = TEAD-YAP interaction inhibition, primary screen, TEAD-YAP interaction inhibitor project, luminescence, HEK-TIYL cells. TEAD-Gal4/YAP UAS-luciferase luminescence. inhibition, % at 9.12 µM. 640,000 tested, 1.4% active. AID 1259422, 2018; in the data active = inhibition above about 32%;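 also: 0% = median of test compound wells and 100% = reference inhibitor wells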
MITF inh = MITF inhibitors, primary screen, biochemical, AlphaScreen, human | Microphthalmia-associated transcription factor (Homo sapiens), O75030 | AlphaScreen MITF homodimerization, bead proximity signal | inhibition, % at 2.6 µM | 650,000 tested, 0.91% active | AID 1259374, 2018; in the data active = inhibition above about 50%;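 also: 0% = vehicle wells with protein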
FBW7 act = FBW7 E3 ligase activators, primary screen, biochemical, AlphaScreen, human; 650,000 tested, 0.13% active; AlphaScreen FBW7–phospho-cyclin E peptide binding, activator screen; normalized activity (activation), % at 26.1 µM; in the data active = normalized activity above about 1.9%;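 also: purified mutant Fbw7 with reduced substrate affinity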
GPR151 ag = activators of human GPR151, primary screen, cell-based, PathHunter beta-arrestin, luminescence. G-protein coupled receptor 151 (Homo sapiens), Q8TDV0. PathHunter beta-arrestin GPR151 cells. activation, % at 11.2 µM. 650,000 tested, 1% active; in the data active = activation above about 4.9%;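 also: 0% = median of compound wells and 100% = cells with positive control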
Target sequence (Q8TDV0 whole entry, looked up): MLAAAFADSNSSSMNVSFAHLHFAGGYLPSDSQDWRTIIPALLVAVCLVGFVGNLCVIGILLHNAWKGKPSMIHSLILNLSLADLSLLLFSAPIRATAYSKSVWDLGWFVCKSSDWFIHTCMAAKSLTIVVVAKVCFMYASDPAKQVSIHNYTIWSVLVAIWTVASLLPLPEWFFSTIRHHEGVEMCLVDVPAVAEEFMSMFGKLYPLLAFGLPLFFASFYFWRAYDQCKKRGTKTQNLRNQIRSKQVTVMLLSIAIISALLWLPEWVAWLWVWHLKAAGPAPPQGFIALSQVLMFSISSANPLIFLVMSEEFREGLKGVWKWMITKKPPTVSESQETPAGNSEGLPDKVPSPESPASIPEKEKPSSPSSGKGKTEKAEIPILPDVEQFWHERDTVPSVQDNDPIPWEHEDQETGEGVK
MITF inh conf = MITF inhibitors, retest of hits, confirmation, biochemical, AlphaScreen, triplicate | AID 1259372, 2018 | shares compounds with MITF inh | AlphaScreen MITF homodimerization, biotin/His-MITF beads | inhibition, % at 2.6 µM | 4,700 tested, 16% active;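 active = inhibition above a cutoff derived from the DMSO control wells, cut at about 28% in these data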;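 also: 0% = MITF dimer wells with DMSO only; inhibitors lower the bead chemiluminescence by keeping MITF from dimerizing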
AlphaScreen intf2 = AlphaScreen optical interference compounds, counter-screen for MITF inhibitor project, biochemical, triplicate | shares compounds with MITF inh | LysRS AlphaScreen counterscreen, signal interference | inhibition, % at 2.6 µM | 4,700 tested, 7.6% active;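 active = inhibition above a cutoff derived from the DMSO control wells, cut at about 30% in these data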
Active calls of the source: *; . = no result shown. Sampled rows, rich in hits. Any-hit rate of the full collection: about 3.5%.

SMILES	TEAD-YAP block	MITF inh	FBW7 act	GPR151 ag	MITF inh conf	AlphaScreen intf2
c1ccc(CCCN2CCN(Cc3ccncc3)CC2)cc1	6	69*	0	0	-9	-7
O=C(/C=C/c1cn(-c2nc(-c3ccccc3)c3cc(Br)ccc3n2)[n+](-c2ccccc2)c1)c1ccccc1	-18	77*	0	-1	6	10
COc1ccccc1NS(=O)(=O)c1cccc(NC(=O)NC2(C(F)(F)F)Oc3ccc(Cl)cc3O2)c1 (stereo not given)	-7	68*	0	0	-14	4
COc1ccccc1NC(=O)N1CCCC1C(=O)NCc1ccccc1Cl (stereo not given)	-2	73*	0	-1	-3	9
CCOC(=O)c1c(NC(=O)c2nn3c(c2Br)NC(c2ccco2)CC3C(F)(F)F)sc2c1CCC(C)C2 (stereo not given)	14	-3	0	1	.	.
COc1ccc(OC)c(CN2CCN(Cc3ccccc3[N+](=O)[O-])CC2)c1	5	77*	-1	0	7	16
N#C/C(=C\c1ccc(O)cc1O)c1nc2ccccc2[nH]1	-33	-4	0	-5	.	.
COC(=O)c1ccc(NC(=O)CN2CCC(Cn3c(C)nc4ccccc43)CC2)cc1	12	68*	0	0	5	22
FC(F)(F)c1ncn(-c2ccc(Nc3nccc(-c4cncc(N5CCOCC5)c4)n3)cc2)n1	-9	-8	0	0	.	.
CCNc1ncc(C)c(NCc2cccc(C(F)(F)F)c2)n1	23	-5	0	3	.	.
CCN1CCN(CCCOc2ccccc2-c2ccccc2)CC1	11	60*	0	1	7	10
O=S(=O)(c1ccc(F)c(F)c1)N1CCCc2ccccc21	10	18	1	1	.	.
COc1ccc(-c2csc3ncnc(NCCN4CCOCC4)c23)cc1	13	82*	0	-2	16	18
COc1ccccc1N1CCN(C2CCCN(C(=O)/C=C/c3ccccn3)C2)CC1 (stereo not given)	-4	-7	0	-1	.	.
CCOc1ccc(S(=O)(=O)N(CC(=O)NC(C)C)c2ccc(C)cc2)cc1	-9	24	0	2	.	.
COc1ccc2c(c1)CC(C(=O)Nc1ccc(-c3cn[nH]c3C)cc1OCCN1CCCC1)CO2 (stereo not given)	-3	-5	0	0	.	.
O=C(CNCCc1ccccc1)NCc1ccc2c(c1)OCO2	-1	73*	1	0	9	14
O=[N+]([O-])c1cccc(CN2CCN(S(=O)(=O)c3ccc4ccccc4c3)CC2)c1	-2	62*	0	0	14	24
COc1ccc2c(=O)cc(-c3ccccc3)oc2c1	-36	2	0	1	.	.
CCCN(CCC)CCCNC(=O)C(=O)Nc1ccc(C)cc1	3	5	0	0	.	.
COc1cc(CN(C)CCN(C)C)cc(OC)c1	-3	64*	0	-1	1	-1
COc1ccc(C)cc1NC(=O)CNCc1ccco1	6	53*	0	-1	7	9
Brc1c(OCCCCn2ccnc2)ccc2ccccc12	-20	78*	0	-2	-11	-3
Cc1cc(Cl)c(OCCOCCn2ccnc2)c(Br)c1	-7	75*	0	2	17	20
COc1ccc(CN2CCN(CCCc3ccccc3)CC2)cc1OC	6	59*	0	1	12	15
SMILES	TEAD-YAP block	MITF inh	FBW7 act	GPR151 ag	MITF inh conf	AlphaScreen intf2
CCOC(=O)c1c(NC(=O)CSc2nnc(NC(C)=O)s2)sc2c1CCC2	8	-16	0	-1	.	.
COc1ccc(CN2CCN(Cc3ccc(OC)c(OC)c3)CC2)c(OC)c1	1	66*	0	1	10	6
CN(C1CCC(=O)N(Cc2cc3c(cc2Cl)OCO3)CC1)C1CCOC1 (stereo not given)	-2	3	0	0	.	.
Cc1ccc(-c2nc(C(=O)NCCN3CCCC3)c3n2CCCCC3)cc1	5	14	0	1	.	.
CN(C)CCNC(=O)c1cc2c(s1)-c1ccccc1SC2	-33	1	0	-3	.	.
Cc1cccc(-n2c(C)cc(C=C3C(=O)NC(=S)NC3=O)c2C)c1	12	-11	0	0	.	.
CCOC(=O)c1cnc2c(Cl)c(Cl)ccc2c1NC1CCCCC1	-6	-3	0	-1	.	.
CC(=O)Nc1nc2ccccc2n1CCOc1ccccc1C	1	-7	0	1	.	.
CCCSc1nnc2c(n1)OC(c1ccc(F)cc1)Nc1ccccc1-2 (stereo not given)	-80	-6	0	-2	.	.
O=C(c1cccc2ccccc12)N1CCN(Cc2cccnc2)CC1	-2	60*	0	0	10	19
CC(=O)C/C(C)=N/NC(=O)C(C)Oc1ccc(Cl)cc1C (stereo not given)	17	3	0	0	.	.
Cc1ccccc1NCc1ccc(O)c2ncccc12	17	68*	-2	1	62*	97*
CCOc1ccc(NC(=O)C2CC(=O)N(CC)C(=Nc3ccc(C)c(C)c3)S2)cc1 (stereo not given)	12	-3	0	0	.	.
Oc1ccc(Cn2cnc3ccccc32)c2cccnc12	51*	95*	-2	0	96*	101*
Cc1ccc2nc(-c3ccc(NC(=O)CNCc4cccnc4)cc3)sc2c1	-28	2	0	-1	.	.
CS(=O)(=O)Oc1ccc2c3c(c(=O)oc2c1)CCC3	-1	-4	0	0	.	.
O=C(c1ccc(F)cc1)N1CCN(Cc2ccc3ccccc3c2)CC1	15	58*	1	3	-8	-6
O=C(c1cc(-c2ccccc2)on1)N1CCCCCC1	-67	23	1	-1	.	.
O=C(c1csc(-c2cc3ccccc3[nH]2)n1)N1CCOCC1	-16	13	0	-1	.	.
COCCn1c(SCC#N)nnc1-c1ccccc1	6	65*	0	1	15	18
CN(C)c1ccc2c3c(cccc13)C(=O)N(CCO)C2=O	-20	-4	0	-1	.	.
Cc1ccc(CNC(=O)c2ccc(C)cc2)cc1	-20	28	1	0	.	.
COc1ccc(OC)c(N(CC(=O)NC(C)(C)CC(C)(C)C)S(=O)(=O)c2ccccc2)c1	-11	13	0	-2	.	.
